Bioassay records as filed in PubChem.
The full list was thinned out, with hits kept by preference.
Glioma ERSR ind = qHTS for Inducers of the Endoplasmic Reticulum Stress Response (ERSR) in Human Glioma: qHTS; U87-MG GRP78 promoter luciferase reporter, 16 h; Potency, µM, without a hit: at the highest dose activation, actives largely listed as activators; hit rate 0.02% among 420,000; AID 602332, 2012; further: series mostly up to about 76 µM; % of control where 0% means no effect; nearly all actives have a fitted effect of over 35% in size
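Stably transfected U87-MG glioma cells carrying a GRP78-based luciferase sensor; 16 h compound incubation. Luminescence end-point read 10 min after Bright-Glo addition at room temperature.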
12-LOX inh = Primary qHTS assay for inhibitors of human arachidonate 12S-lipoxygenase (ALOX12): Round 2. Polyunsaturated fatty acid lipoxygenase ALOX12 (Homo sapiens), P18054. purified 12hLO, xylenol orange hydroperoxide absorbance. Potency, µM (series often up to 108 µM), inactives show at the highest dose activity change, negative = inhibition, actives largely listed as inhibitors. hit rate 1.1% among 580,000. AID 1671190, 2021; further: on the % scale 0 is the no-effect control and ±100 the full control effect
Target sequence (P18054 whole entry, looked up): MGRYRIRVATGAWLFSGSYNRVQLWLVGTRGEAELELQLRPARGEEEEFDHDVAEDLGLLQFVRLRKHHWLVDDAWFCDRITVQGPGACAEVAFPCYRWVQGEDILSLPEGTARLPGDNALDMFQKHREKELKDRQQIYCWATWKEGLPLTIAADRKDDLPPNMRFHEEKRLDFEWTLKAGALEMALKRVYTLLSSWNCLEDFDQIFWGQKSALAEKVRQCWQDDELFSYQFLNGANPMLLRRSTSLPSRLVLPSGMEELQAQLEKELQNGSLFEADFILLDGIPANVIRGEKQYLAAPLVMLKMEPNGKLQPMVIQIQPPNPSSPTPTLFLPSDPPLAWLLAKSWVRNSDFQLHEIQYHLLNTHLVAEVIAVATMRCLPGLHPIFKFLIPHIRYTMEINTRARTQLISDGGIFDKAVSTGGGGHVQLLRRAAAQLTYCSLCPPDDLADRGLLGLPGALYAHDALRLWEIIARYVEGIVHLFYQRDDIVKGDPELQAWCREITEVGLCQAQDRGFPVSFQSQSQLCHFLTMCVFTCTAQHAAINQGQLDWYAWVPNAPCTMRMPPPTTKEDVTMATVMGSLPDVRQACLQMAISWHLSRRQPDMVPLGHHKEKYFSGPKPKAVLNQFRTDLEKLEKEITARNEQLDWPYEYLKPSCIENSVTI
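Purified human 12hLO (150 nM final) in 25 mM Hepes, 0.01% Triton X-100, pH 7.0 was preincubated 15 min at room temperature with compound. Then 40 uM arachidonic acid was added, 30 min. Hydroperoxide was read by Fe-XO absorbance ratio 573/405 nm.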
VDR inh = Inhibitors of the vitamin D receptor (VDR): qHTS. VDR-SRC2-3 peptide fluorescence polarization, 2 h. Potency, µM, without a hit: max response, negative = inhibition, usual class: inhibitors. hit rate 0.93% among 400,000. AID 504847, 2011; further: on the % scale 0 is the no-effect control and ±100 the full control effect
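Two reagent solutions held at 4 deg C in the dark were dispensed, compounds pinned at 23 nl, and the mixture incubated 2 h at room temperature. Read-out: fluorescence polarization of VDR–SRC2-3 peptide binding.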
G9a inh = qHTS Assay for Inhibitors of Histone Lysine Methyltransferase G9a; AID 504332, 2011; hit rate 8.8% among 350,000; Potency, µM (series often up to 102 µM), for inactives: at the highest dose activity, negative = inhibition, most hits filed as inhibitors; G9a H3K9 monomethylation, AlphaScreen, 2 h; further: on the % scale 0 is the no-effect control and ±100 the full control effect; nearly all actives have a fitted effect of over 75% in size
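Chemiluminescent proximity detection of H3K9 monomethylation, read after 10 min bead incubation in the dark. Reaction: 20 nM G9a, 500 nM biotin-H3K9 peptide, 20 uM SAM cofactor, 2 h, room temperature, following 15 min enzyme-compound preincubation.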
Sfp PPTase inh = qHTS Assay for Inhibitors of Bacillus subtilis Sfp phosphopantetheinyl transferase (PPTase); Potency, µM, without a hit: largest response in the series, negative = inhibition, usual class: inhibitors; Biochemical Sfp PPTase activity, qHTS; hit rate 3.5% among 310,000;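 further: the enzyme is Sfp with the accession as filed and its product quenches rhodamine fluorescence; 0% = enzyme reaction without inhibitor and -100% = no enzyme wells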
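Fluorescence-quenching assay: 15 nM Sfp-PPTase preincubated 15 min at room temperature with compound, then 5 uM rhodamine-CoA and 12.5 uM BHQ-2-labelled YbbR peptide added. Fluorescence (ex 525/em 598 nm) read at start and after 30 min; difference gives rate.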
The depositor's hits bear a star; ? = inconclusive; / = no result given; ! = not confirmed by another sample; [ ] = remark or other dose. The call rests on the fitted dose curve; in most records, active means well fitted curve in the direction sought with a large enough effect; inconclusive means small, poorly fitted or top-dose-only effect, or another doubt; inactive means no such curve, though single readings can be large; an effect the other way counts as inactive or inconclusive. Potency means the concentration at half of the fitted maximal effect.

SMILES | Glioma ERSR ind | 12-LOX inh | VDR inh | G9a inh | Sfp PPTase inh
Cc1ccc(-c2c[nH]c(=S)n2-c2ccccc2)cc1 | 10% | ? | -4% | 0.71µM* | 20µM*
CC(=O)C1=C(C)OC2(O)c3ccccc3C(=O)C12O (configuration not stated) | -2% | ? | 1.6µM* | ? | ?
CC(NC(=O)/C(C#N)=C\c1ccccc1)C1CC2CCC1C2 (configuration not stated) | / | 23% | / | / | /
CCOc1ccccc1N1CCN(Cc2ccc(OC)c(OC)c2)CC1 | -5% | -16% | -1% | 2.8µM* | -24%
COC(=O)c1ccc(-n2c(C)cc(C(=O)CCl)c2C)cc1 | -15% | -27% | 79µM* | ? | -42%
CC(C)Oc1ccc(OCCCN2CCCCCC2)cc1 | -5% | 0.45µM* | -13% | -38%[12.7 µM] | -5%
CCOC(=O)CNC(=O)CSc1nc(-c2ccc(C)cc2)ns1 | 2% | -3% | ? | 50µM* | 10%
CC(=C\c1ccco1)/C=C(\C#N)C(=O)NCCc1c[nH]c2ccccc12 | -1% | ? | -10% | 13µM* | 4%
Cc1cc(C(F)(F)F)nc(SCc2ccc(C(=O)O)o2)n1 | -2% | 0% | -17% | 40µM* | 35µM*
Cc1ccc(/C=C/C(=O)N2CC(C)CC(C)C2)o1 (configuration not stated) | ? | ? | ? | 8.9µM* | 16µM*
CCOc1ccccc1NC(=O)CSc1nnc(-n2nc(C)cc2C)n1N | / | 38% | / | / | /
CCCC(CCC)C(=O)Nc1cccc(-c2nc3cccnc3s2)c1C | -3% | ? | 3% | ? | /
C=C(CN(C)C)C(=O)c1cc(C)ccc1C | -14% | ? | 45µM* | / | /
O=[N+]([O-])c1ccc(Cl)cc1N1CCOCC1 | -5% | 0% | -6% | -1%[0.501 µM] | -2%
Cc1cc(NC2CC(C)(C)NC(C)(C)C2)nc(C(C)C)n1 | / | 55% | / | / | /
Cc1ccc(C(=O)N2CCC3(CC2)NC(=O)N(c2cccc(F)c2)N3)s1 | / | -70% | / | / | /
CC(C)CCNC(=O)CCc1c[nH]c2ccccc12 | / | -28% | / | / | /
CN(Cc1ccco1)c1ncnc2ccc(-c3cccc(NS(C)(=O)=O)c3)cc12 | -5% | ? | ? | 5%[0.501 µM] | -6%
COc1ccccc1NC(=O)Cn1c(C)ccc(NS(=O)(=O)c2ccccc2)c1=O | / | 7% | / | / | /
O=C(NCc1ccco1)/C(=C\c1ccco1)NC(=O)c1ccccc1Cl | -2% | -15% | 2% | ? | 7%
Cc1nn2c(c1-c1cccnc1N1CCOCC1)N(CC1CC1)CCC2 | / | 10µM* | / | / | /
Cc1cc(-c2ccc(C)c(S(=O)(=O)NCCCN3CCN(c4ccccc4)CC3)c2)on1 | -6% | -3% | -7% | 71µM* | -2%
Cc1ccc(Nc2nnns2)cc1 | 2% | ? | 79µM* | 5.6µM* | 6.3µM*
Cc1cccc(-c2nc3cc(NC(=O)c4cccc([N+](=O)[O-])c4)ccc3o2)c1 | / | -16% | / | / | /
CCCN(CCC)S(=O)(=O)c1cc(Br)cc2c1N(C(=O)CC)CC2 | -6% | 0% | 5% | 50µM* | -12%
CCOc1ccc(NC(=S)/C(=C(\[O-])c2ccc(C)c([N+](=O)[O-])c2)[n+]2ccccc2)cc1 | 2% | / | 6% | ? | -26%
O=C(CCS(=O)(=O)c1ccc(Br)cc1)Nc1cc(F)ccc1F | -6% | -26% | 14% | 50µM* | -5%
